Measured values published in PubChem BioAssay.
Where “and” joins values, the source holds several entries; their conditions need not be identical. Equal entries are not always repeated. Inconclusive results are not listed. Calls of active or inactive are those of the source.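 How the source made its calls, unless noted: active means normalized viability below 100% at a tested concentration; inactive means the rest.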

Columns and labels:
[1] = growth inhibition of DIPG glioma cells, dose response, cell-based, SU-DIPG-XVII, MIPE5.0, CellTiter-Glo, qHTS (AID 1347060; cut-off not given, nearly all actives have AC50 up to about 26 µM;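 on AC50: cells exposed to compound for 48 hours before viability readout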); details: SU-DIPG-XVII viability, CellTiter-Glo ATP luminescence
[2] = growth inhibition of DIPG glioma cells, dose response, cell-based, SU-DIPG-XIII, MIPE4.0, CellTiter-Glo, qHTS (AID 1347061; cut-off not given, nearly all actives have AC50 up to about 37 µM;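 further: cells exposed to compound for 48 hours before readout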); details: SU-DIPG-XIII viability, CellTiter-Glo ATP luminescence
[3] = growth inhibition of DIPG glioma cells, dose response, cell-based, JHH-DIPG-1, MIPE4.0, CellTiter-Glo, qHTS (AID 1347062; cut-off not given, nearly all actives have AC50 up to about 27 µM;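 on AC50: cells exposed to compound for two days before readout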); details: JHH-DIPG-1 viability, CellTiter-Glo ATP luminescence
[4] = growth inhibition of DIPG glioma cells, dose response, cell-based, SU-DIPG-IV, MIPE4.0, CellTiter-Glo, qHTS (AID 1347063; cut-off not given, nearly all actives have AC50 up to about 30 µM;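 further: compound exposure lasted 48 hours before the viability readout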); details: SU-DIPG-IV viability, CellTiter-Glo ATP luminescence
[5] = growth inhibition of DIPG glioma cells, dose response, cell-based, SU-DIPG-XIII, MIPE5.0, CellTiter-Glo, qHTS (AID 1347064; cut-off not given, nearly all actives have AC50 up to about 23 µM;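 on AC50: cells exposed to compound for 48 hours before the viability read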); details: SU-DIPG-XIII viability, CellTiter-Glo ATP luminescence
[6] = viability loss in pontine glioma line – cell-based, SU-DIPG-XXV, MIPE5.0, CellTiter-Glo, qHTS, dose response (AID 1347065; cut-off not given, nearly all actives have AC50 up to about 26 µM;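 further: cells exposed to compound for 48 hours before ATP readout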); details: CellTiter-Glo ATP luminescence
[7] = JHH-DIPG-1 glioma cell viability, MIPE5.0 library, CellTiter-Glo luminescence, qHTS (AID 1347067; cut-off not given, nearly all actives have AC50 up to about 26 µM;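 further: cells exposed to compound for 48 hours before readout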); details: JHH-DIPG-1 glioma viability, CellTiter-Glo ATP luminescence
[8] = modifiers of HSF1 nuclear foci, imaging, Selleck Cancer Library (AID 1347162; in the data active means plate-normalised HSF1 focus index below about 0.46); details: human cells, at 10 µM; SSMD: measured here: HSF1 foci SSMD mean; cell count: measured here: cell number; plate-normalised HSF1 focus index: stronger effect = lower value
[9] = sensitizers of A549 cells to miR-34 induction, primary screen, imaging, A549 dox-inducible miR-34, nuclei and caspase counts (AID 1347080;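 active means compounds whose cell count with miR-34 switched on is under 0.7 times the count with it off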); details: A549 miR-34 inducible, Hoechst nuclei count, 48 h
[10] = survival rescue of mitochondrial mutant cells in low glucose, primary screen, MELAS cybrids, Rieske KO mouse fibroblasts, CellTiter-Glo (AID 1508586;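 active means mean z-score across replicates of 1.96 or higher in either the MELAS or the Rieske mutant cell line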;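 further: z relative to plate mean and SD of compound and empty wells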)
[11] = SU-DIPG-VI glioma cell viability, MIPE4.0 library, CellTiter-Glo luminescence, qHTS (AID 1347066; cut-off not given, nearly all actives have AC50 up to about 30 µM;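 further: cells exposed to compound for 48 hours before readout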); details: CellTiter-Glo ATP luminescence
[12] = ovarian cancer cell viability with rucaparib, profiling panel, oncology-focused library, rucaparib conditional (AID 1508598); details: patient-derived ovarian cancer cells, CellTiter-Glo viability, 144 h, stronger effect = lower value
[13] = stronger effect = lower value, cell number ratio, induced over uninduced
[14] = measured here: relative caspase fold change +Dox/-Dox
[15] = measured here: total cells with miR-34 induction, stronger effect = lower value
[16] = measured here: total cells without miR-34 induction
[17] = MELAS cybrid survival, CellTiter-Glo 48 h, stronger effect = higher value
[18] = Rieske KO mouse fibroblast survival, CellTiter-Glo 72 h

CC(C)Oc1cc(Nc2nc(N[C@@H](C)c3ccc(F)cn3)ncc2Cl)[nH]n1
inactive: plate-normalised HSF1 focus index [8] 0.979
-0.66: SSMD [8]
active: AC50 [1] 1.05 µM | AC50 [2] 11.8 µM | AC50 [3] 10.5 µM | AC50 [4] 6.62 µM | AC50 [5] 1.18 µM | AC50 [6] 0.742 µM | AC50 [7] 5.9 µM
6860: cell count [8]

CO[C@H]1/C=C/O[C@@]2(C)Oc3c(C)c(O)c4c(O)c(c(/C=N/N5CCN(C)CC5)c(O)c4c3C2=O)NC(=O)/C(C)=C\C=C\[C@H](C)[C@H](O)[C@@H](C)[C@@H](O)[C@@H](C)[C@H](OC(C)=O)[C@@H]1C
-0.112 and -0.159: z-score [10, 18]
inactive: outcome [1] | outcome [2] | outcome [3] | outcome [4] | outcome [7] | fold change [9, 13] 0.839 and 0.889 | z-score [10, 17] 1.76 and 0.859
active: AC50 [5] 20.9 µM
10800 and 11100: cell count [9, 16]
9030 and 9880: cell count [9, 15]
1.31 and 1.13: fold change [9, 14]

C=Cc1c(C)c2cc3nc(cc4[nH]c(cc5nc(cc1[nH]2)C(C)=C5CCC(=O)O)c(CCC(=O)OC)c4C)[C@@]1(C)C3=CC=C(C(=O)OC)[C@H]1C(=O)OC
active: AC50 [1] 11.8 µM | AC50 [2] 0.743 µM | AC50 [3] 0.0662 µM | AC50 [4] 0.105 µM | AC50 [5] 9.34 µM | AC50 [11] 14.8 µM

CCCCCCCCCC(=O)N[C@@H](Cc1c[nH]c2ccccc12)C(=O)N[C@H](CC(N)=O)C(=O)N[C@@H](CC(=O)O)C(=O)N[C@@H]1C(=O)NCC(=O)N[C@@H](CCCN)C(=O)N[C@@H](CC(=O)O)C(=O)N[C@H](C)C(=O)N[C@@H](CC(=O)O)C(=O)NCC(=O)N[C@H](CO)C(=O)N[C@@H]([C@@H](C)CC(=O)O)C(=O)N[C@@H](CC(=O)c2ccccc2N)C(=O)O[C@@H]1C
inactive: outcome [1] | outcome [2] | outcome [3] | outcome [4] | outcome [5] | outcome [11] | outcome [7]

COc1c(C)cnc(Cn2cnc3c(Cl)nc(N)nc32)c1C
inactive: fold change [9, 13] 0.993 | plate-normalised HSF1 focus index [8] 1.16 | viability ([12]; at 0.000305 µM, OCI-C5x cells, with rucaparib 10 µM, 100% = cells with rucaparib alone) 115% | viability ([12]; at 0.000305 µM, OCI-C5x cells, without rucaparib) 104% | viability ([12]; at 0.000305 µM, OCI-P5x cells, with rucaparib 20 µM, 100% = cells with rucaparib alone) 111% | viability ([12]; at 0.00122 µM, OCI-C5x cells, with rucaparib 10 µM, 100% = cells with rucaparib alone) 122% | viability ([12]; at 0.00122 µM, OCI-C5x cells, without rucaparib) 111% | viability ([12]; at 0.00122 µM, OCI-P5x cells, with rucaparib 20 µM, 100% = cells with rucaparib alone) 116% | viability ([12]; at 0.00122 µM, OCI-P5x cells, without rucaparib) 110% | viability ([12]; at 0.00488 µM, OCI-C5x cells, with rucaparib 10 µM, 100% = cells with rucaparib alone) 123% | viability ([12]; at 0.00488 µM, OCI-P5x cells, with rucaparib 20 µM, 100% = cells with rucaparib alone) 122% | viability ([12]; at 0.00488 µM, OCI-P5x cells, without rucaparib) 118% | viability ([12]; at 0.0195 µM, OCI-C5x cells, with rucaparib 10 µM, 100% = cells with rucaparib alone) 125% | viability ([12]; at 0.0195 µM, OCI-C5x cells, without rucaparib) 111%
active: AC50 [1] 0.525 µM | AC50 [2] 1.18 µM | AC50 [3] 0.187 µM | AC50 [4] 0.332 µM | AC50 [5] 1.05 µM | AC50 [6] 0.742 µM | AC50 [7] 1.05 µM | z-score [10, 17] 2.83 | viability ([12]; at 0.000305 µM, OCI-P5x cells, without rucaparib) 99.7% | viability ([12]; at 0.00488 µM, OCI-C5x cells, without rucaparib) 82.7%
4.45: SSMD [8]
1960: cell count [9, 16]
1950: cell count [9, 15]
7350: cell count [8]
0.0158: z-score [10, 18]
1.45: fold change [9, 14]
